# Shown are actives, neighbours in structure and some others; about 3.1% of the full set was active somewhere.
# p53ts 39C kill: kills p53ts cells at the nonpermissive temperature; Potency, µM (top dose mostly 46.1 µM), for inactives: at the highest dose activity change, negative = cell killing, actives largely listed as cytotoxic; 130,000 tested, 1.5% active; AID 902; H1299-p53A138V viability at 39C, ATP luminescence, 24 h; note: % is set by controls: 0 for no effect and ±100 for the full control effect; nearly all actives have a fitted effect of over 55% in size
# HEK293 cAMP cs: counter-screen for TSHR agonists: cAMP increase in parental HEK293; 73,000 tested, 2.5% active; parental HEK293 CNG cAMP sensor, membrane potential fluorescence; Potency, µM (highest dose often 57.1 µM), without a hit: at the top dose activation, usual class: activators; AID 938; note: % of control where 0% means no effect; nearly all actives have a fitted effect of over 55% in size
#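 Parental HEK 293 cells stably expressing a modified CNG channel (no TSHR) report cAMP rise as membrane depolarization. Membrane potential dye with 100 uM RO 20-1724 was loaded for 60 min at room temperature, then compound added for 30 min; fluorescence read at 590 nm.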
# Peg3 imprint: induces erasure of genomic imprints in mouse ES cells | mouse ES Peg3-LacZ reporter, beta-gal luminescence, 40 h | Potency, µM (highest dose often 60.7 µM), without a hit: at the highest dose activity change, positive = activation, actives largely listed as activators | 110,000 tested, 0.02% active
#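 Readout: BetaGlo luminescence (5 min, room temp) for LacZ from the normally silent maternal Peg3 allele in female Peg3LacZ-Neo ES cells. Cells 300/well, 40 h, 37C, 5% CO2. Data normalized per plate to negative controls.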
# p53ts 32C tox: cytotoxicity in p53ts cells at permissive temperature | H1299-p53A138V at 32C, ATP luminescence viability, 24 h | Potency, µM (doses to about 46.1 µM), without a hit: top-dose activity change, negative = cytotoxicity, most hits filed as cytotoxic | 130,000 tested, 0.93% active | AID 924;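 note: 0% = DMSO and -100% = full killing by reference compound; nearly all actives have a fitted effect of over 55% in size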
#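 ATP-content luminescence (ATPlite) read-out after 24 h compound exposure at 32C in H1299-p53A138V cells (600/well). Tested up to 46 uM. Normalized to DMSO (0%) and 100 uM tamoxifen (100% killing); Hill-fit AC50.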
# TSHR agonist: agonists of human thyroid stimulating hormone receptor. AID 926. HEK293-CNG-TSHR cells (CNG channel as cAMP sensor), membrane potential dye, cAMP. 73,000 tested, 0.48% active. Potency, µM (top dose mostly 57.1 µM), without a hit: at the top dose activation, most hits filed as activators; active = well fitted activation curve with a large enough effect in the main read-out, with a control signal flat, not every such curve was filed as active; inconclusive = small, poorly fitted or top-dose-only effect, or a change in a side signal; inactive = no such curve, though single readings can be large or run the other way; % of control where 0% means no effect;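 note: the control signal comes from parental cells without the receptor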
# Target sequence (P16473 whole entry, looked up): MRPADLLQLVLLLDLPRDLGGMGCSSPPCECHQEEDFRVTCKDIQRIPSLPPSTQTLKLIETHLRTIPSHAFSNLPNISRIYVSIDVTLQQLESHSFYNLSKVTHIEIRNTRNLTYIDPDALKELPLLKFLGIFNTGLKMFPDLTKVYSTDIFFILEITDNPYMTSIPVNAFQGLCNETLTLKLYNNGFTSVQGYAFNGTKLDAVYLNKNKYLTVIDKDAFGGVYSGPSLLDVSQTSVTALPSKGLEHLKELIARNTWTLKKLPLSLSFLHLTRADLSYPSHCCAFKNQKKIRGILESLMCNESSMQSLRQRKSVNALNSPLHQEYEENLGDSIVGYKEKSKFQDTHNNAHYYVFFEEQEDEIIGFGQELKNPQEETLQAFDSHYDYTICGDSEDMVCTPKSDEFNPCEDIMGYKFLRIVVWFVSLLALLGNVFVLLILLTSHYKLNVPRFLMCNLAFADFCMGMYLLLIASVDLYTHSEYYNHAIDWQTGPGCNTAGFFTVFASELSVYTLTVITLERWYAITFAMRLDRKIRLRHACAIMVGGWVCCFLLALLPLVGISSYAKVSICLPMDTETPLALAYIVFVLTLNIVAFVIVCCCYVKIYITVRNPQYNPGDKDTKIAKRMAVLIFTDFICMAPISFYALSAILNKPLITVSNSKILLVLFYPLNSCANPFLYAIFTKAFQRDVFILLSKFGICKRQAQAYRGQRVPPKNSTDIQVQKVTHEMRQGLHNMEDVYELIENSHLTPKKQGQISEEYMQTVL
#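 cAMP rise detected as CNG-channel membrane depolarization by fluorescent dye (emission 590 nm), 30 min after compound, following 60 min dye loading containing 100 uM RO 20-1724 at room temperature. Cells: TSHR/CNG HEK 293, with parental CNG HEK 293 as control.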
# IkB sig inh: suppresses IkB signaling in ABC-DLBCL reporter cells. 110,000 tested, 0.04% active. Potency, µM (titrated, usually from 57.1 µM), inactives show at the top dose IkBa stabilization activation. ABC-DLBCL IkBa-CBG/CBR dual luciferase ratio, 4 h; response scale: scaled: untreated 0%, proteasome inhibitor 100%; active = well fitted curve in the direction sought with a large enough effect in the signal ratio, not every such curve was filed as active; inconclusive = small, poorly fitted or top-dose-only effect, or a change in a side signal; the % refers to the signal ratio;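 note: the direction sought is a rising ratio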
#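 Curves were fitted separately to fusion (green), unfused (red) and ratio luminescence, then classed by r2, magnitude and activity. Cells: OCI-Ly3, 4 h compound plus doxycycline at 37C; 10 uM MG-132 defined full response.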
# The depositor's hits bear a star; ? = inconclusive; / = no result shown; [ ] = dose if it differs, or a comment. Unless noted, calls come from the whole dose curve; as a rule, active = well fitted curve in the direction sought with a large enough effect; inconclusive = small, poorly fitted or top-dose-only effect, or another doubt; inactive = no such curve, though single readings can be large; an effect the other way counts as inactive or inconclusive. Potency is the fitted concentration of half-maximal effect.
SMILES,p53ts 39C kill,HEK293 cAMP cs,Peg3 imprint,p53ts 32C tox,TSHR agonist,IkB sig inh
CC1Cc2cc(S(=O)(=O)NCc3ccc(F)cc3)ccc2N1C(=O)C1CCC1 (stereo not drawn),-1.5%,/,-14.3%[10.9 µM],10.5%,/,-0.6%
CCOc1ccc(-c2cc(C(=O)NCc3ccccc3)c3c(-c4ccc(CC)cc4)[nH]nc3n2)cc1,0.0%,/,5.4%[10.9 µM],0.6%,/,-1.3%
CCN1c2ccccc2NC2N=C(OC)C(c3ccccc3)C21 (stereo not drawn),12.6µM*,?,-24.6%,?,?,?
c1ccc(C(c2ccccc2)N2CCC3(CCNCC3)CC2)cc1,-25.9%,-0.1%,/,-10.8%,1.6%,3.8%[11.4 µM]
O=C(COc1ccccc1)N(Cc1ccco1)c1ccc(O)cc1,24.1%,21.8%,-18.4%,5.5%,20µM*,-1.0%
COc1ccc(-n2c(=O)c3ccc(C(=O)NCc4ccc(C)cc4)cc3n(CC(=O)Nc3ccc(F)cc3)c2=O)cc1,10µM*,/,5.2%[10.9 µM],-23.9%,/,?
O=C(/C=C/c1ccc(OCc2ccccc2)cc1)c1cccs1,4.1%,/,-18.9%,?,/,/
CC(=O)Nc1ccccc1-c1nc2ccccc2n(CC(=O)Nc2cccc(C)c2C)c1=O,-7.5%,/,-4.5%[10.9 µM],-4.4%,/,?
CC1(C)Oc2cc3c(cc2O1)OC(C)(C)O3,7.0%[9.22 µM],3.16µM*,/,-6.4%[9.22 µM],?,/
Oc1ccc(NCc2ccc(OCc3ccccc3)cc2)cc1,20µM*,/,-53.7%[10.9 µM],?,/,?
Cc1sc2nc3ccc(N4CCCC4)nn3c(=O)c2c1C,?,7.5%,-14.5%,-29.0%,-9.8%,-0.9%
Cc1ccc(C)c(Cn2nnc3c(=O)[nH]c(C4CCCN(C(=O)C5CCCCC5)C4)nc32)c1 (stereo not drawn),-3.2%,20µM*,-13.5%,8.1%,?,?
CC1(C)OC(=O)C(=CNc2ccccc2)C(=O)O1,-2.3%,5.9%,3.6%,-3.1%,2.1%,-1.2%
CCCN1Cc2cccc(C(=O)Nc3ccc4c(c3)OCO4)c2C1=O,1.3%,?,-15.5%,-5.7%,?,-2.4%
COc1ccc(NC(=O)c2c(NCc3ccc(C)o3)sc3c2CCC(C)C3)c(OC)c1 (stereo not drawn),20µM*,/,-24.0%[10.9 µM],?,/,?
CCCN(Cc1cc2cc(C)ccc2[nH]c1=O)S(C)(=O)=O,-5.0%,10.2%,-1.5%,13.2%,5.01µM*,?
O=C(Nc1ccccc1)N1CCCC2(CCNCC2)C1,-9.7%,12.4%,/,-8.2%,-2.5%,-0.1%[11.4 µM]
CCN(c1ccc(Cl)cc1)S(=O)(=O)c1nnc(NC(=O)C2CCCCC2)s1,-3.5%,/,-9.2%[10.9 µM],-3.1%,/,-2.9%
COC(=O)[C@@]1(Cc2ccccc2)[C@H]2c3cc(C(=O)N4CCCC4)n(CCc4ccccn4)c3C[C@H]2CN1C(=O)c1ccccc1,0.1%,15.8µM*,-10.1%,7.5%,?,/
CCN1CCCC1CNC(=O)c1cc2c(C)nc3ccccc3c2o1 (stereo not drawn),7.4%,9.1%,0.8%,3.4%,-0.9%,1.1%
FC(F)(F)c1cc(-c2ccco2)nc(NCc2cccnc2)n1,5.6%,25.1µM*,11.4%,16.9%,?,3.3%
CC(=O)N1CCc2cc(Br)cc(S(=O)(=O)N3CCN(c4cccc(C(F)(F)F)c4)CC3)c21,-9.9%,/,-18.5%[10.9 µM],-2.5%,/,0.4%
O=C1CSC(c2cn(-c3ccccc3)nc2-c2cccs2)N1CC1CCCO1 (stereo not drawn),-14.8%,9.9%,-13.1%,9.5%,10µM*,2.7%
CCOc1cc(CNC(=O)Cn2c(-c3cccs3)cc3cc(F)ccc32)ccc1OC,/,/,/,-9.2%,/,/
Cc1cn(C2OC(COC(=O)c3ccccc3)C(OC(=O)c3ccccc3)C2OC(=O)c2ccccc2)c(=O)[nH]c1=O (stereo not drawn),-4.6%,/,/,-16.0%,/,/
CC(=O)c1cccc(NC(=O)Cn2c(=O)oc3cc(S(=O)(=O)NCc4ccccc4)ccc32)c1,-5.3%,/,12.4%[10.9 µM],15.9%,/,-0.5%
CCOc1ccc(N(CC)C(=O)c2cc3c(s2)-c2ccc(Cl)cc2SC3)cc1,20µM*,/,-4.0%[10.9 µM],-11.5%,/,2.2%
COc1ccc(Nc2ccc3c(c2)=NC2(CCCCC2)[N+]=3[O-])cc1,6.31µM*,-63.3%,-29.9%,5.01µM*,?,?
CCc1ccc(CNC(=O)c2cnc3sc(N4CCCCC4)nn3c2=O)cc1,-10.8%,/,11.9%[10.9 µM],-7.1%,/,-2.9%
